Data from PubChem BioAssay AID1823 (The Scripps Research Institute Molecular Screening Center, 2009).
Screen size: about 16,000 compounds; about 70 (0.4%) were called active. Cut-off read from the data, not from the text of the source: active = inhibition above about 75%; inactive = the rest. Shown is part of a subset that was picked to be rich in actives.

Assay: quenches luminol chemiluminescence in Nox1 counter-screen (AID 1823)
Conditions: HRP/luminol/H2O2 chemiluminescence counterscreen; at 6.7 µM; active compounds read high

Row | SMILES | inhibition
1 | O=C(O)CCC(=O)Nc1ccc2c(c1)OCCCO2 | -0.93% (inactive)
2 | CCOC(=O)c1cc(CC)sc1NC(=O)c1cccnc1Oc1ccccc1 | 0.49% (inactive)
3 | COc1ccc(Cc2nnc(SC)[nH]c2=O)cc1 | 1.75% (inactive)
4 | CN(C)c1cc(-c2cc(Cl)sc2Cl)oc(=O)c1Cl | -5.79% (inactive)
5 | O=c1[nH]c2c(=O)[nH]c(=S)[nH]c2nc1/C=C(\O)c1ccccc1 | -2.84% (inactive)
6 | Cn1nnnc1SCC(=O)Nc1ccc(OC(F)(F)F)cc1 | -2.01% (inactive)
7 | CCCCc1c(O)cc(-c2ccccc2)n(Cc2ccccc2)c1=O | 7.84% (inactive)
8 | CCCS(=O)(=O)c1csc(C(=O)OC)c1N/N=C/c1cccs1 | 1.56% (inactive)
9 | O=C1Nc2ccccc2C12NNC(=S)NN2 | 7.82% (inactive)
10 | CC(CC(=O)O)Oc1ccc(Cl)cc1[N+](=O)[O-] (configuration not stated) | 0.37% (inactive)
11 | OCCNC(=S)Nc1ccccc1-c1ccccc1 | 0.57% (inactive)
12 | FC(F)(F)c1cccc(-n2c(-c3ccncc3)n[nH]c2=S)c1 | 97.8% (active)
13 | O=C(NCc1cccnc1)Nc1cccc(NC(=O)NCc2cccnc2)c1F | 1.8% (inactive)
14 | CC1(C)CCc2cc(-c3ccnc(SCC(=O)c4ccccc4)n3)ccc2O1 | -4.62% (inactive)
15 | CCCCCCNC(=O)NCCCCCC | -3.83% (inactive)
16 | COc1cccc(C(=O)c2sc3nsc(SCc4ccc(F)cc4)c3c2N)c1 | 9.11% (inactive)

Row | SMILES | inhibition
17 | CCOC(=O)c1c(-c2ccco2)csc1NC(=O)Nc1ccc(Cl)cc1 | 3.19% (inactive)
18 | C/C(=N\NC(N)=S)c1ccncc1 | 15% (inactive)
19 | c1ccc2c(c1)NC(C1Nc3ccccc3O1)O2 (configuration not stated) | 8.91% (inactive)
20 | CC(C)(C)c1ccc(C(=O)CC(N)=O)cc1 | 6.19% (inactive)
21 | CC(=O)c1cc([N+](=O)[O-])c(NC2CCCCC2)s1 | 3.91% (inactive)
22 | CC(C)(C)c1ccc(NC(=O)c2ccco2)c(NC(=O)C(Cl)(Cl)Cl)c1 | -4.94% (inactive)
23 | N#C/C=C/c1ccc(C(F)(F)F)cc1[N+](=O)[O-] | 1.6% (inactive)
24 | N#Cc1ccc(-c2csc(COc3ccccc3Cl)n2)cc1 | -1.21% (inactive)
25 | O=C(O)CC(CC(=O)Oc1ccccc1N1CCCCC1)c1ccccc1 (configuration not stated) | -1.25% (inactive)
26 | O=C(O)CCc1cccnc1 | -4.95% (inactive)
27 | COc1ccc2cc(/C(C)=N/OC(=O)Nc3ccccc3)ccc2c1 | -18.6% (inactive)
28 | CNC(=S)NNC(=O)c1cc(C)on1 | 11% (inactive)
29 | Cn1cc(Cl)c(/C=C(\C#N)C(N)=O)n1 | -6.34% (inactive)
30 | CN(C(=O)Nc1ccc(Cl)cc1)n1cnc2ccccc2c1=O | -2.37% (inactive)
31 | Cc1c(S(=O)(=O)c2ccc(Cl)cc2)csc1C(=O)Nc1ccc2c(c1)OCCO2 | 0.51% (inactive)
32 | NS(=O)(=O)c1ccc(Oc2c(Cl)cccc2[N+](=O)[O-])cc1 | -4.5% (inactive)
